In the library only some 19% were active in any assay of this set; here they are far more common.
TGFb SMAD3 inh – qHTS for Inhibitors of TGF-b; AID 588855, 2011; HepG2 CAGA-GFP TGF-b/SMAD3 reporter, GFP fluorescence, 18 h; TGF-beta stimulated, 500 pg/mL final; Potency, µM (highest dose often 46.1 µM), for the others: top-dose activity, negative = inhibition, most hits filed as inhibitors; 410,000 compounds, 1.2% hits; also: potency is read from the fitted curve at half-maximal effect; % is scaled to controls: 0 for no effect and ±100 for the full control effect; nearly all actives have a fitted effect of over 65% in size
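GFP signal (ex488/em500-530) from TGF-beta-stimulated HEPG2 CAGA-GFP cells, 500 pg/mL final, 18 h at 37 degrees C in DMEM plus 1% FBS, normalized to unstimulated and DMSO-stimulated controls.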
IL-1B inflam inh – qHTS for Inhibitors of Inflammasome Signaling: IL-1-beta AlphaLISA Primary Screen; THP-1 LPS/ATP IL-1B secretion, AlphaLISA, 16 h; stronger effect = lower value; activity change, % at 57.5 µM; AID 743279, 2014; 360,000 compounds, 4.7% hits; in the data active = activity change below about -50%; inconclusive = mostly about -30% to -49%; also: % is scaled to controls: 0 for no effect and ±100 for the full control effect
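THP-1 cells pretreated 1 hr with compounds (up to 57.5 uM final), then stimulated with LPS (250 ng/mL final) plus ATP (1.25 mM final); secreted IL-1B measured by AlphaLISA after 16 hr, decreased signal indicating inhibition.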
TDP1 cell CPT – qHTS for Inhibitors of human tyrosyl-DNA phosphodiesterase 1 (TDP1): qHTS in cells in presence of CPT | AID 686979, 2013 | Potency, µM (titrated, usually from 46.2 µM), for inactives: at the top dose activity change, negative = growth inhibition, actives largely listed as inhibitors | chicken DT40 Tdp1-/-;hTDP1 cells + 20 nM CPT, ATP luminescence, 48 h | 420,000 compounds, 12% hits; also: potency is read from the fitted curve at half-maximal effect; % is scaled to controls: 0 for no effect and ±100 for the full control effect; nearly all actives have a fitted effect of over 55% in size
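Chicken DT40 Tdp1-/- cells complemented with human TDP1, 400 cells/well, exposed to compounds plus 20 nM camptothecin for at least 48 h at 37 C; viability read as ATP content by CellTiter-Glo luminescence.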
DT40 TDP1 no CPT – qHTS for Inhibitors of human tyrosyl-DNA phosphodiesterase 1 (TDP1): qHTS in cells in absence of CPT; DT40 Tdp1-/- hTDP1 cells, no CPT, ATP luminescence, 48 h; Potency, µM (highest dose often 46.2 µM), inactives show at the highest dose activity change, negative = growth inhibition, hits mostly inhibitors; 420,000 compounds, 15% hits; AID 686978, 2013; also: potency is read from the fitted curve at half-maximal effect; % is scaled to controls: 0 for no effect and ±100 for the full control effect; nearly all actives have a fitted effect of over 55% in size
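Camptothecin absent (DMSO only). Human TDP1-complemented DT40 knockout cells, 400 cells/well, 37 °C for minimum 48 hr; ATP measured via CellTiter-Glo, 30 min dark incubation, luminescence.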
HepG2 tox – qHTS for Inhibitors of TGF-b: Cytotox Counterscreen; HepG2 CAGA-GFP viability, ATP luminescence, 18 h; 410,000 compounds, 0.76% hits; Potency, µM (highest dose often 46.1 µM), for the others: at the highest dose activity change, negative = cytotoxicity, usual class: cytotoxic; also: potency is read from the fitted curve at half-maximal effect
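HepG2 CAGA-GFP cells (1000/well, DMEM with 1% FBS) received compound, then TGF-beta at 500 pg/mL final, and were incubated 18 hours at 37 degrees C. Viability was read by CellTiter-Glo luminescence. Media-only wells were set as complete cell-killing and DMSO as no toxicity.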
ASM inhibitor – Inhibitors of Secretory Acid Sphingomyelinase (S-ASM): qHTS | placental ASM, HMU-PC fluorogenic substrate, 60 min | 340,000 compounds, 0.006% hits | Sphingomyelin phosphodiesterase (Homo sapiens), P17405 | Potency, µM (top dose mostly 57.5 µM), without a hit: at the top dose activity change, negative = inhibition, most hits filed as inhibitors | AID 504937, 2011; also: potency is read from the fitted curve at half-maximal effect
Target sequence (P17405 47-631 limits assumed): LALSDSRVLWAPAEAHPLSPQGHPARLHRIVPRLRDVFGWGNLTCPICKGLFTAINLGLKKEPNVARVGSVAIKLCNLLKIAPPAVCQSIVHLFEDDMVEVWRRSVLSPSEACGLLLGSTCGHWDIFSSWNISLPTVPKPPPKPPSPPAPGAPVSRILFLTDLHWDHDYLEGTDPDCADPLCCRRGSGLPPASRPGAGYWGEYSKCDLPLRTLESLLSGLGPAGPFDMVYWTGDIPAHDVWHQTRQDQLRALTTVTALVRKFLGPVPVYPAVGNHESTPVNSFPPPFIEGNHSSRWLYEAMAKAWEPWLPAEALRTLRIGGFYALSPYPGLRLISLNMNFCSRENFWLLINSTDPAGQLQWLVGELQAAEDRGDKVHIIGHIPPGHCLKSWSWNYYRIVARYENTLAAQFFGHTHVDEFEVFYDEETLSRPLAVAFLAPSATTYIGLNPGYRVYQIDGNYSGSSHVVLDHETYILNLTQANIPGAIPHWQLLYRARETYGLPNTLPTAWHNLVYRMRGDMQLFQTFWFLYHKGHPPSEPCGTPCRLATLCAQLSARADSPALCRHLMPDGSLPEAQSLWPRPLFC
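Human placenta-derived ASM preincubated with compound 10 min at room temperature, then reacted with 9 uM (final) fluorogenic HMU-PC substrate for 60 min at 37 C. Stop solution raises pH to 10; fluorescence read at Ex 386/Em 447 nm.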
Active calls of the source: *; i = inactive; ? = inconclusive; nt = no result shown; ! = not active in a repeat. Unless noted, calls follow the shape of the dose curve; as a rule, active = well fitted curve in the direction sought with a large enough effect; inconclusive = small, poorly fitted or top-dose-only effect, or another doubt; inactive = no such curve, though single readings can be large; an effect the other way counts as inactive or inconclusive.

SMILES | TGFb SMAD3 inh | IL-1B inflam inh | TDP1 cell CPT | DT40 TDP1 no CPT | HepG2 tox | ASM inhibitor
C=CCN(c1ccccc1)S(=O)(=O)c1cccc(C(=O)NNC(=O)c2ccncc2)c1 | -12% | -15 | -12% | ? | 1% | -2%
N=c1n(CCN2CCCCC2)c2ccccc2n1CC(O)COc1ccccc1 (stereo unspecified) | 11µM*! | -56* | 18µM* | 15µM* | -49% | 0%
CCC1CN(Cc2cn[nH]c2-c2ccc(F)cc2)Cc2cc(OC)ccc2O1 (stereo unspecified) | nt | nt | ? | 21µM* | nt | nt
CC(=O)N1CCC2(CC1)C/C(=N\NC(=S)Nc1ccc(C)cc1)c1cc(O)ccc1O2 | 2% | -29 | 15µM* | ? | -44% | 68%
COc1cccc(NC(=O)C2CCCN(c3ncnc4onc(C)c34)C2)c1 (stereo unspecified) | ? | nt | 21µM* | 21µM* | -22% | nt
O=C(NC(c1ccc(-c2ccccc2)cc1)c1cnccn1)C1CCN(CCOc2ccc(F)cc2)CC1 (stereo unspecified) | 13µM* | -54* | ? | ? | 18µM* | nt
CCOC(=O)C1=C(C)N(C[C@@H]2CC[C@@H](Cc3ccc(-c4ccccc4)cc3)O2)C(=O)NC1c1ccc(-c2ccccc2)cc1 (stereo partly specified) | -4% | -3 | ? | ? | -1% | 2%
CN(Cc1ccccc1)S(=O)(=O)c1ccc(Cl)c(C(=O)N2CCC2)c1 | -14% | 0 | ? | ? | -12% | -1%
OCCOCCn1c(C(CO)Nc2nc(-c3ccc(F)cc3)cs2)nc2ccccc21 (stereo unspecified) | -6% | 1 | -22% | ? | -12% | -8%
Cc1cc(NC(=O)CSCC(=O)N(C)Cc2cccc(Cl)c2)no1 | ? | 1 | -22% | -18% | 4% | nt
CCOc1ccc(NS(=O)(=O)c2ccc(OCC)c3ncccc23)cc1 | -7% | 29 | 11µM* | 10µM* | -29% | -3%
COc1ccc(NS(=O)(=O)c2ccc3c(c2)NC(=O)CCS3)c(OC)c1 | 1% | nt | nt | nt | -20% | nt
C=CCNCC(=O)N1N=C(c2ccc3ccccc3c2)CC1c1ccc(OC)cc1 (stereo unspecified) | -2% | 0 | 8.2µM* | 13µM* | -41% | -9%
CC1(C(=O)NC2CCCCC2)Cc2ccccc2C(=O)N1Cc1ccc(F)cc1 (stereo unspecified) | nt | nt | ? | ? | 0% | nt
COCCNc1nc(-c2ccccc2C)nc2ccccc12 | nt | nt | ? | 18µM* | nt | nt
CC(C)c1ccc(CC(=O)N2CCC2(C)C(=O)NS(=O)(=O)c2ccc(Cl)s2)cc1 (stereo unspecified) | 7% | 42 | 3% | 11% | 5% | nt
CC1C(c2ccccc2)N(C)C(c2ccccc2)CC1(O)c1ccccc1 (stereo unspecified) | ? | -1 | ? | ? | 22µM* | -1%
Cn1c2ccccc2c2ncn(CCCN3CCOCC3)c(=O)c21 | -1% | 13 | -3% | -15% | -25% | 2%
O=c1cc(-c2ccc(O)cc2)oc2cc(O)cc(O)c12 | ? | -89* | ? | 5.2µM*! | -3% | -4%
COc1cc(CNCCN(C)C)c(Br)cc1OC1CCCC1 | 0% | 0 | 18µM* | ? | -3% | 7%
COc1cccc2c1Oc1ncccc1N(c1ccc(C(=O)NCc3cccc(C)c3)s1)C2 | 2% | nt | ? | ? | 0% | nt
Cc1cc(SCC(=O)OCC(=O)NCC2CCCO2)c(C)cc1Br (stereo unspecified) | -1% | 0 | -20% | ? | 6% | 0%
Cn1c(=O)c2cc(NC(=O)CCc3ccccc3)ccc2n1-c1ccccc1F | ? | 40 | 12µM* | 13µM* | -5% | nt
Fc1ccccc1-c1nc(N2CCN(c3cccc(Cl)c3)CC2)c2ccccc2n1 | -7% | nt | 13µM* | 23µM* | -15% | nt
COc1ccc(NC(=O)c2ccc3[nH]c(C)c(C)c3c2)cc1 | 5% | ? | ? | -27% | 9% | -1%
SMILES | TGFb SMAD3 inh | IL-1B inflam inh | TDP1 cell CPT | DT40 TDP1 no CPT | HepG2 tox | ASM inhibitor
O=C(Nc1cn(-c2ccccc2)nc1-c1ccc(F)cc1)c1ccccc1 | -7% | 10 | 21µM* | 18µM* | 4% | -3%
Cc1oc(-c2cccc(Cl)c2)nc1CN1CCC(C(=O)N2CCN(c3ccccc3F)CC2)CC1 | ? | -56* | 18µM* | 18µM* | -36% | -9%
Cn1c(=O)oc2cc(S(=O)(=O)N3CCCC(C(=O)N4CCN(c5ccc(F)cc5)CC4)C3)ccc21 (stereo unspecified) | -14% | nt | 7.3µM* | 4.1µM* | -8% | nt
CCN(CC)S(=O)(=O)c1cc(NS(=O)(=O)c2ccccc2)ccc1C | -10% | 16 | 16µM* | -28% | -11% | 1%
CCCCn1c(N)c(N(C)C(=O)c2ccc(OCC3CCCO3)cc2)c(=O)[nH]c1=O (stereo unspecified) | ? | 0 | 1% | -4% | -1% | 5%
COc1ccc(C(CNC(=O)COc2cc(C)cc(C)c2)N2CCOCC2)cc1 (stereo unspecified) | ? | nt | ? | ? | -18% | nt
Cc1ccc(S(=O)(=O)Nc2ccc(S(=O)(=O)Nc3nccs3)cc2)c([N+](=O)[O-])c1 | ? | ? | ? | ? | -34% | 0%
Cc1ccc(-c2cn3c(n2)sc2cc(C(=O)NCCCc4ccccc4)ccc23)c(C)c1 | 4% | nt | 23µM* | 18µM* | -1% | nt
COc1ccc(C(O)(CC(C)C)C(CN2CCOCC2)c2ccccc2)cc1 (stereo unspecified) | ? | -5 | ? | 21µM* | -17% | 2%
COc1ccc(CC(=O)NCc2ccc(-n3cccc3)cc2)cc1OC | 0% | 21 | 2.3µM* | 2.3µM* | -4% | 0%
Cc1ccc(-c2nn(Cc3ccccc3)cc2/C=C/C(=O)O)cc1 | -4% | 42 | -10% | -1% | -8% | 0%
NC(=O)C1CC(=O)N(c2ccc(OCc3ccc(Cl)cc3)cc2)C1 (stereo unspecified) | 6% | -3 | ? | 23µM* | 4% | -2%
Cn1c2ccccc2c(=O)c2c(=O)n(C3CCCCC3)c(-c3cccs3)nc21 | 11% | 37 | ? | ? | 1% | -1%

Source: PubChem BioAssay
